Test results reported in PubChem BioAssay AID1063 (University of Pittsburgh Molecular Library Screening Center, 2008).
Screen size: about 200,000 compounds; about 18,000 (9%) were called active. No stated cut-off is given here; in the data, active means inhibition above about 50%; inactive means the rest. The list comes from a sample in which actives are over-represented; it also holds similar structures and randomly drawn compounds.

Test: antileishmanial activity against promastigotes – primary screen (AID 1063);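 further: promastigotes grown with compound for 44 hours at 28 °C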
Conditions: Leishmania major promastigotes, resazurin fluorescence viability; at 10 µM; active compounds read high

Row | SMILES | inhibition
1 | CN(C)S(=O)(=O)c1ccc2oc(SCC(=O)Nc3ccccc3F)nc2c1 | 2.57% (inactive)
2 | Cc1ccc(NC(=S)N/N=C2/CCCc3c(C)cc(C)cc32)cc1 | -7.12% (inactive)
3 | CCOC(=O)c1ccc(NC(=O)CSc2nnc(COc3ccccc3OC)n2C)cc1 | 89% (active)
4 | CC(=O)NCC(=O)N(Cc1ccco1)C1(C(=O)NC2CCCC2)CCCCC1 | 1.81% (inactive)
5 | O=C(CCCNS(=O)(=O)c1cccc2nsnc12)NCCN1CCN(c2ccccc2F)CC1 | -3.45% (inactive)
6 | CCOC(=O)/C(N=Nc1cc(C(=O)O)cc(C(=O)O)c1)=C(\O)CCl | 50% (active)
7 | Cc1ccc([N+](=O)[O-])c(OCCCNCC(C)O)c1 (stereo not given) | -0.76% (inactive)
8 | Cc1cc(C)cc(NC(=S)NCc2ccc(F)cc2)c1 | 16.7% (inactive)
9 | CC1=NN(C(=O)c2ccc(Br)cc2)C(O)(c2ccccc2)C1 (stereo not given) | -9.77% (inactive)
10 | CCOC(=O)N1CCN(C(=O)Cn2cnc3ccccc3c2=O)CC1 | -4.19% (inactive)
11 | CC(=O)c1ccc(NC(=S)NC(=O)CC(C)C)cc1 | -4.65% (inactive)
12 | CCOc1cccc2c1OC1(CCCCC1)N1N=C(c3cccnc3)CC21 (stereo not given) | 57.3% (active)
13 | CCN(CC)CCNc1nc(-c2ccc(OC(F)F)cc2)c(C)s1 | 99.4% (active)
14 | CCOc1ccc(S(=O)(=O)Nc2nccs2)cc1 | -5.45% (inactive)
15 | O=C(Cn1cnc([N+](=O)[O-])n1)NCCc1ccccc1 | 21.8% (inactive)
16 | CC1(c2ccccc2)CC(C)(C)N(C(=O)c2cc([N+](=O)[O-])cc([N+](=O)[O-])c2)c2ccccc21 (stereo not given) | 99.6% (active)
17 | COc1cccc2sc(Nc3nc(C)c(C(C)=O)s3)nc12 | 98.4% (active)
18 | COc1ccc(/C(=N\O)c2nccc3cc(OC)c(OC)cc23)cc1OC | 3.01% (inactive)
19 | O=C(O)CC(SCC(=O)Nc1ccc(Br)cc1)C(=O)O (stereo not given) | -3.9% (inactive)
20 | O=S(=O)(O)c1nc2ccccc2n1Cc1ccc(Cl)cc1 | -5.39% (inactive)

Row | SMILES | inhibition
21 | CCOC(=O)N1CCN(C(=O)c2nn(-c3ccc(C)cc3)c(=O)c3c2c2ccccc2n3C)CC1 | -5.83% (inactive)
22 | Cc1cc(C)n(-c2nc(C(F)(F)F)nc3ccccc23)n1 | 24.4% (inactive)
23 | O=C(Nc1ccc(F)cc1)N1CCN(c2ccc(F)cc2)CC1 | -0.19% (inactive)
24 | COC(=O)CSc1nc(C2CC2)nc2ccccc12 | -7.75% (inactive)
25 | O=c1c2ccccc2c(-c2ccccc2)nn1-c1ccccn1 | -0.99% (inactive)
26 | Cc1nc(NCCN)c(C#N)c2c1COC(C)(C)C2 | -6.15% (inactive)
27 | CCN(CC)C(=O)N(CC)Cc1ccccc1 | 0.88% (inactive)
28 | Cc1cc(C)c(OCCN2CC(C)OC(C)C2)c(Br)c1 (stereo not given) | 88.1% (active)
29 | COC(=O)c1ccc(NC(=O)c2cc(Cl)ccc2OC)cc1 | -3.49% (inactive)
30 | COc1cccc2sc(N(CCCN(C)C)C(=O)C(c3ccccc3)c3ccccc3)nc12 | 94.5% (active)
31 | C=CCn1c2ccccc2c2nnc(SC(CC)C(=O)Nc3nc(C)c(C(=O)OCC)s3)nc21 (stereo not given) | 62.5% (active)
32 | CCN(CC)CCNc1ccc(Cl)cc1[N+](=O)[O-] | 52.1% (active)
33 | Cc1cccc(-c2ncc(CN3CCC(CO)(CCCc4ccccc4)CC3)cn2)c1 | 15.9% (inactive)
34 | CC(C)N(Cc1nc(-c2ccc3c(c2)OCO3)no1)CC1CCC(=O)N1 (stereo not given) | -6.4% (inactive)
35 | Cc1ccc(N(C(=O)c2sc(C)nc2C)C(C(=O)NC(C)(C)C)c2ccncc2)cc1 (stereo not given) | -0.8% (inactive)
36 | COCCOC(=O)C1=C(C)Nc2nc(C)nn2C1c1ccccc1 (stereo not given) | 1.25% (inactive)
37 | COn1c(-c2ccc(Cl)cc2Cl)nc2ncccc21 | -6.75% (inactive)
38 | O=C(NCCCN1CCN(Cc2ccccc2)CC1)C1CCN(S(=O)(=O)N2CCCC2)CC1 | -6.76% (inactive)
39 | O=c1cc(CO)oc(CN2CCC(Cc3ccccc3)CC2)c1O | -2.15% (inactive)
40 | CC(=O)NC(=S)NNC(=O)c1ccc(Br)cc1 | -4.54% (inactive)

Row | SMILES | inhibition
41 | CCCCOc1ccc(C(=O)NCc2ccco2)cc1 | -3.02% (inactive)
42 | COc1ccc(C2=NN(C(=O)CCC(=O)O)C(c3cccs3)C2)cc1OC (stereo not given) | -5.57% (inactive)
43 | CCCC(C(=O)NCc1ccco1)N(C(=O)CNS(=O)(=O)c1ccccc1)C1CCCC1 (stereo not given) | 60% (active)
44 | COCCn1c(C)cc(C(=O)CSc2nc3ccccc3c(=O)n2C(C)COC)c1C (stereo not given) | 15.4% (inactive)
45 | Cc1ccc(N(C(=O)c2ccc(S(=O)(=O)N(C)C)cc2)C2C=CS(=O)(=O)C2)cc1 (stereo not given) | 5.35% (inactive)
46 | CCCC(O)(CCC)C(=O)NN(C(=O)CCl)c1cccc(C)c1 | 82.9% (active)
47 | O=C(NCC(=O)N(CC1CCCO1)C(C(=O)NC1CCCCC1)c1ccccc1)c1ccco1 (stereo not given) | -4.69% (inactive)
48 | Cc1ccc(Cl)cc1NC(=S)N(CCN(C)C)Cc1cccs1 | 18.3% (inactive)
49 | CC(C)C(=O)Nc1ccc(C(=O)NNC(=O)c2cccs2)cc1 | 66.2% (active)
50 | O=S(=O)(Cc1ccccc1)c1nc2ccccc2n1Cc1ccccn1 | 10.6% (inactive)
51 | COc1cccc(CNC(=O)CCN2C(=S)NC(C)(C)CC2C)c1 (stereo not given) | -13.5% (inactive)
52 | CC(NCc1nc2ccccc2n1C)C12CC3CC(CC(C3)C1)C2 (stereo not given) | 12.4% (inactive)
53 | CCc1ccc(NC(=O)Nc2ccncc2)cc1 | 24.8% (inactive)
54 | O=C(O)CCCCCNc1ncnc2ccc(Br)cc12 | -1.72% (inactive)
55 | Cc1nc([N+](=O)[O-])cn1CC(=O)Nc1ccc2c(c1)OCO2 | -4.99% (inactive)
56 | CNC(=S)Nc1ccc([N+](=O)[O-])cc1 | 6.53% (inactive)
57 | Cc1ccsc1C1C(C#N)=C(N)OC2=C1C(=O)CC(C)(C)C2 (stereo not given) | 9.53% (inactive)
58 | Cc1cc(OC(=O)c2ccccc2Cl)ccc1N1C(=O)CCC1=O | -6.74% (inactive)
59 | CC(C)(C)C(=O)CSc1nc2ccccc2o1 | 4.86% (inactive)
60 | COc1cc2c(cc1OC)C(C(C)C)=NC(C)(C)C2 | -1.29% (inactive)
